Screening data deposited in PubChem by several laboratories.
Pemphigus Ab inh: inhibitors of pemphigus antibody binding to DSG3, primary screen, biochemical, bead-based, flow cytometry, scFv-GFP | Desmoglein-3 (Homo sapiens), P32926 | AID 588358, 2011 | DSG3-coupled beads, scFv-anti-DSG3-GFP binding; stronger effect = lower value | actives 0.48% (n = 310,000) | binding (percent of control), % at 10 µM;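 active = binding more than 3 SD below its plate's average and above zero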;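 also: hits lower antibody fragment binding to DSG3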
Target sequence (P32926 whole entry, looked up, the tested form may be a part): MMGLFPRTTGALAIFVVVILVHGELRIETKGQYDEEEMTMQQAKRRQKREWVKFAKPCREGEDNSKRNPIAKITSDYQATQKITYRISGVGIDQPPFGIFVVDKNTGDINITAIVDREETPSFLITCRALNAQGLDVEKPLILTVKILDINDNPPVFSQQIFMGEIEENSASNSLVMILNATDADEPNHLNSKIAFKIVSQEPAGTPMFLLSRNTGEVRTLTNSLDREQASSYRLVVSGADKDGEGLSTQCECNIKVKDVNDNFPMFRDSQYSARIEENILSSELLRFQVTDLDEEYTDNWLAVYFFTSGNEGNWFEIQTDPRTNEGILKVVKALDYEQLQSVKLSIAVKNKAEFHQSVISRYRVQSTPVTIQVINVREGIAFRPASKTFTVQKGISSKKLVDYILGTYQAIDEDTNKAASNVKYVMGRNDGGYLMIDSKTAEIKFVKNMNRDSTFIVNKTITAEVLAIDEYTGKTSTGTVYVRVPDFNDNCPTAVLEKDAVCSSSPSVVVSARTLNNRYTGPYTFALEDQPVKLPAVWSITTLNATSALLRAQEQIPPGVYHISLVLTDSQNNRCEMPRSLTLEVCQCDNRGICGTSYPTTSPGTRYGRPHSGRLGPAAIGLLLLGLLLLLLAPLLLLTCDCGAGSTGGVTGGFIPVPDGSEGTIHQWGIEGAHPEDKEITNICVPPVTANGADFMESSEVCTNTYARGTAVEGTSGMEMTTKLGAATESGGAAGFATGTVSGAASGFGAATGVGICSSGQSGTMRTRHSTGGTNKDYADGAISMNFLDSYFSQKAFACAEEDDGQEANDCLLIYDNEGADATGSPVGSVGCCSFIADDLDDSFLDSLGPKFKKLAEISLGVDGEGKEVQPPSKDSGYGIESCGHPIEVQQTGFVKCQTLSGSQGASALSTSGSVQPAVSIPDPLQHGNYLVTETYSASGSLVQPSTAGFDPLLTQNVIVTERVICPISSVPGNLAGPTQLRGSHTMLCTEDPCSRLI
rCAG RNA binder: binders of r(CAG) RNA repeats, primary screen, biochemical, fluorescence | r(CAG) RNA repeat, TO-PRO-1 dye displacement fluorescence | inhibition, % at 3 µM | actives 1.3% (n = 370,000);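 active = inhibition above the plate cutoff, the mean of all test compounds on that plate plus 3 SD, cut at about 35% in these data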;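 also: 0% = DMSO alone and 100% = 100 µM mitoxantrone as full dye displacement; higher means more dye released from RNA so lower well fluorescence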
DAGLB inhibitor: DAGLB lipase inhibitors, primary screen, biochemical, fluorescence, HTS | Diacylglycerol lipase-beta (Homo sapiens), Q8NCG7 | HEK293T DAGLB membrane lysate, EnzChek fluorogenic substrate | inhibition, % at 5.17 µM | actives 0.059% (n = 340,000); in the data active = inhibition above about 34%;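 also: 0% = enzyme with vehicle and 100% = wells lacking enzyme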
NadD block: inhibitors of S. aureus NadD, primary screen, biochemical, colorimetric, uHTS | Nicotinate-nucleotide adenylyltransferase NadD (Staphylococcus aureus N315) | purified NadD enzyme, colorimetric absorbance read-out | inhibition, % at 20 µM | actives 0.78% (n = 360,000); in the data active = inhibition above about 26%
bovine MsrA act: bovine MsrA enzyme activators, primary screen, biochemical, absorbance, HTS; purified bovine MsrA, absorbance read-out; activation, % at 10.6 µM; Methionine sulfoxide reductase A (Bos taurus); actives 0.3% (n = 360,000); in the data active = activation above about 7.5%;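 also: 0% = vehicle and 100% = reference activator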
MsrA inh: bovine MsrA enzyme inhibitors, primary screen, biochemical, absorbance, HTS. purified bovine MsrA, absorbance read-out. actives 0.75% (n = 360,000). Methionine sulfoxide reductase A (Bos taurus). inhibition, % at 15.5 µM; in the data active = inhibition above about 4.5%;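 also: 0% = vehicle wells with enzyme and 100% = reference inhibitor wells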
NadD conf: inhibitors of S. aureus NadD, confirmation, biochemical, colorimetric, single concentration. inhibition, % at 20 µM. purified S. aureus NadD, colorimetric enzyme assay. actives 13% (n = 2,000). shares compounds with NadD block. AID 624309, 2012; in the data active = inhibition mostly above about 42%, no sharp cut-off; inactive = mostly below about 42%
rCAG bind conf: small molecules binding CAG repeat RNA – biochemical, fluorescence, confirmation. shares compounds with rCAG RNA binder. r(CAG) RNA repeat, TO-PRO-1 dye displacement fluorescence. inhibition, % at 3 µM. actives 70% (n = 4,300). AID 652065, 2013;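 active = inhibition above a per-plate cutoff, the mean inhibition of sample wells plus 3 SD, cut at about 35% in these data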;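 also: loss of TO-PRO-1 fluorescence as compound displaces dye from 1x1 AA loop RNA; 0% = DMSO only wells and 100% = 100 µM mitoxantrone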
DNA CAG counter: displacement of TO-PRO-1 from CAG DNA duplex, counter-screen for rCAG RNA repeat binder project, biochemical, fluorescence, TO-PRO-1 dye, d(CAG) DNA oligo | inhibition, % at 3 µM | actives 94% (n = 4,300) | d(CAG) DNA oligo TO-PRO-1 dye displacement | shares compounds with rCAG RNA binder;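 active = inhibition above its plate's cutoff, the mean test-well inhibition plus 3 SD, cut at about 4.8% in these data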;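 also: 0% = DNA dye mix with DMSO and 100% = 100 µM mitoxantrone; hits displace the dye from DNA and so lower well fluorescence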
* = called active by the depositor; x = no result given. Only some compounds are listed: those with a hit (about 3.2% of all), similar ones and a draw of the others.

SMILES	Pemphigus Ab inh	rCAG RNA binder	DAGLB inhibitor	NadD block	bovine MsrA act	MsrA inh	NadD conf	rCAG bind conf	DNA CAG counter
Cc1cccc(C2(c3cccc(C)c3)CC2C(=O)Nc2ccc([N+](=O)[O-])cc2O)c1 (stereo not drawn)	100	49*	-2	30*	-1	1	50*	52*	22*
CCCSc1nnc(NC(=O)c2sc3nc(-c4cccs4)ccc3c2N)s1	x	36*	4	37*	2	3	10	68*	33*
COc1cccc(=O)c2c(C)n(CC(=O)c3ccccc3)c(C)c12	x	37*	3	45*	-8	1	25	33	17*
O=C(N/N=C/c1ccc([N+](=O)[O-])o1)c1cc(-c2cccc(Br)c2)nc2ccccc12	x	43*	4	72*	-3	-1	3	47*	29*
Cc1ccc2oc(-c3cccc(NC(=S)NC(=O)/C=C/c4ccco4)c3)nc2c1	102	37*	1	32*	-4	3	-8	17	9.8*
CCOC(=O)C1=CCN(S(=O)(=O)c2ccccc2C)C1c1cccc(Br)c1 (stereo not drawn)	x	2	x	-4	1	2	x	x	x
O=C(CSc1n[nH]c(-c2cccs2)n1)N1CCN(S(=O)(=O)c2ccc3ccccc3c2)CC1	109	12	0	47*	2	0	29	x	x
CCN(CC)S(=O)(=O)c1ccc(C(=O)Nc2nnc(NC(=S)Nc3ccccc3)s2)cc1	94	61*	2	47*	-6	2	22	64*	33*
Cn1c(N)c(C(=O)COC(=O)c2cc(-c3ccco3)nc3ccccc23)c(=O)n(C)c1=O	88	49*	4	59*	-3	0	74*	45*	20*
O=C(Nc1cc(Br)ccc1O)c1cc(-c2ccco2)on1	108	43*	-5	29*	-4	2	11	42*	19*
Clc1ccc(/C=N/NC2=Nc3cccc4cccc2c34)cc1	103	6	-1	30*	1	1	17	x	x
COc1cccc(C(=O)N2CCC[C@@H]2C(=O)N2CCC[C@H]2C(=O)NCc2ccccc2)c1	x	0	x	x	x	0	x	x	x
CN(c1ccc(OCC(=O)Nc2ccc(S(N)(=O)=O)cc2)cc1)S(=O)(=O)c1ccc(F)cc1	105	7	-6	-1	-7	1	x	x	x
O=C(NCc1ccc(Cl)c(Cl)c1)c1cc(C2CCCCN2C(=O)c2cccs2)on1 (stereo not drawn)	x	8	x	-2	6	-1	x	x	x
Cc1nc(S/C(=C\c2ccc(OCc3ccccc3Cl)cc2)C(=O)O)n[nH]1	x	16	3	63*	0	0	13	x	x
COc1cccc(Nc2nc(-c3sc(NC(=O)c4ccco4)nc3C)cs2)c1	103	37*	3	30*	-4	0	42*	30	17*
O=c1c2ccccc2nc(N/N=C/c2ccc(O)cc2)n1O	106	2	4	2	0	2	x	x	x
O=C(NC1CCCCN(Cc2ccc(Cl)cc2)C1=O)c1cccc([N+](=O)[O-])c1 (stereo not drawn)	x	4	x	x	x	x	x	x	x
COc1ccc(-c2nc3ncccc3n2O)cc1	99	4	2	-3	-12	4	x	x	x
Cc1ccc(NC(=O)CN(C)C(=O)c2cc(-c3ccco3)nc3ccccc23)cc1	97	35*	3	34*	-8	0	31	14	8.7*
O=C(/C=C/Nc1ccc(S(=O)(=O)Nc2ncccn2)cc1)c1ccc(Cl)c(Cl)c1	110	7	0	40*	-3	-1	3	x	x
O=C(N/N=C/c1ccc(Cl)cc1Cl)c1cccc(N2CCCC2=O)c1	106	2	-1	-5	-3	0	x	x	x
O=C(O)CC1S/C(=N/N=C/c2ccccn2)NC1=O (stereo not drawn)	101	-3	0	-2	-2	4	x	x	x
O=C(NNC(=O)c1ccc(O)cc1O)c1ccc(-c2ccccc2)cc1	113	13	3	3	0	0	x	x	x
O=C(Nc1cccc(Cl)c1Cl)c1cc(S(=O)(=O)NCCc2ccccc2)ccc1F	83	7	-16	-8	-4	1	x	x	x
Cc1ccc(S(=O)(=O)N2[C@@H](c3ccc(C(C)(C)C)cc3)C(C(=O)O)=CC[C@H]2c2ccc(C(C)C)cc2)cc1	100	90*	17	51*	-8	0	33	74*	44*
CC(C)C[C@H]1CNC(=S)N1C[C@H]1CCCN1C[C@H](Cc1ccccc1)N1C[C@H](Cc2ccc(O)cc2)N(CC2CCCCCC2)C1=S	x	9	x	42*	-2	-1	-12	x	x
CC(=O)C1=C(O)C(=O)OC1c1ccc(C)cc1 (stereo not drawn)	98	0	0	0	-3	1	x	x	x
Cc1cc(C)n2nc(C(=O)N/N=C/c3ccccc3Cl)nc2n1	115	-2	-1	-1	-4	1	x	x	x
CC(=O)c1ccc(N2CCN(C(=O)CCCn3c(=S)[nH]c4cc5c(cc4c3=O)OCO5)CC2)cc1	x	1	3	46*	1	1	15	x	x
